# Hits are enriched below; roughly 3.9% of the tested compounds scored in any of these assays.
# Tb PFK block: qHTS Assay to Find Inhibitors of T. brucei phosphofructokinase; T. brucei PFK, ADP-Glo luminescence; Potency, µM (series often up to 57.5 µM), for inactives: top-dose activity, negative = inhibition, most hits filed as inhibitors; AID 485367, 2010; 330,000 tested, 0.17% active;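 further: 0% = uninhibited 1x PFK enzyme wells and -100% = no-enzyme wells; nearly all actives have a fitted effect of over 60% in size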
#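 Activity is normalized to no-enzyme wells (full inhibition) and 1.25 nM enzyme wells (no inhibition). Reaction: 0.5 mM F6P, 0.1 mM ATP, 45 min RT, ADP-Glo luminescence; concentration-response curves fitted and classed by quality.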
# BRCA1 expr act: qHTS Assay to Identify Small Molecule Activators of BRCA1 Expression. MCF7-BRCA1-FFLuc reporter, luminescence, 48 h; response scale: scaled: vehicle 0%, 10 µM genistein 100%. Potency, µM (highest dose often 46.1 µM), inactives show at the highest dose activation, hits mostly activators. 380,000 tested, 1.1% active. AID 624202, 2012; further: nearly all actives have a fitted effect of over 80% in size
#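 Compounds are tested at multiple concentrations on MCF7 BRCA1-luciferase reporter cells seeded at 2000 per well; after 48 h, a single luminescence end-point is taken and curves fitted to the normalized data.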
# VDR inh: Inhibitors of the vitamin D receptor (VDR): qHTS; VDR-SRC2-3 peptide fluorescence polarization, 2 h; Potency, µM, inactives show max response, negative = inhibition, actives largely listed as inhibitors; 400,000 tested, 0.93% active; further: on the % scale 0 is the no-effect control and ±100 the full control effect
# Target sequence (P11473 whole entry, looked up): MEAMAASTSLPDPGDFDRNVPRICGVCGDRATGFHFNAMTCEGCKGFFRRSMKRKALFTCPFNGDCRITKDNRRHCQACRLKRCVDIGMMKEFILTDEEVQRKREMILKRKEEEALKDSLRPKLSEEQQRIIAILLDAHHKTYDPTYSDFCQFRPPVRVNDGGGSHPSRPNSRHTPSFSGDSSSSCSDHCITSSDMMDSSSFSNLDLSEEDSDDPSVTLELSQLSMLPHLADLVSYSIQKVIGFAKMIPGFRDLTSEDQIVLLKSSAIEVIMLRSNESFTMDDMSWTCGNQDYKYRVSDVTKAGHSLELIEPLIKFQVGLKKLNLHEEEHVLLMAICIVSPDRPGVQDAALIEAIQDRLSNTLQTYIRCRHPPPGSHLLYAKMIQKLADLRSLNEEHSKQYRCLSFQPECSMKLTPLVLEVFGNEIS
#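 Measured by FP: displacement of SRC2-3 coactivator peptide from VDR by library compounds, following a two-hour ambient incubation.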
# PLK1 PBD inh: qHTS for Inhibitors of PLK1-PDB (polo-like kinase 1 - polo-box domain): Primary Screen. Serine/threonine-protein kinase PLK1 (Homo sapiens), P53350. Potency, µM, for inactives: max response, negative = inhibition, hits mostly inhibitors. 360,000 tested, 2.8% active. Plk1 PBD binding of FITC phosphopeptide, fluorescence polarization; further: series mostly up to about 57 µM; on the % scale 0 is the no-effect control and ±100 the full control effect; nearly all actives have a fitted effect of over 65% in size
# Numbers without * were called inactive; ? = inconclusive; . = no result shown; ! = not confirmed by another sample; [ ] = another dose, or the depositor's remark. The call rests on the fitted dose curve; in most records, active means well fitted curve in the direction sought with a large enough effect; inconclusive means small, poorly fitted or top-dose-only effect, or another doubt; inactive means no such curve, though single readings can be large; an effect the other way counts as inactive or inconclusive. Potency means the concentration at half of the fitted maximal effect.
SMILES,Tb PFK block,BRCA1 expr act,VDR inh,PLK1 PBD inh
Cc1cc(C)nc(N/N=C/c2ccccc2)n1,1%,93%,0%,-6%
CCc1ccc(NC(=O)Cn2nnc(C(=O)Nc3ccc(F)cc3)c2N)cc1,.,.,10%,.
COc1ccc(CCn2c(-c3ccc(C(C)(C)C)cc3)n[nH]c2=S)cc1OC,15%,21%,-1%,38µM*
COc1ccc2nc3ccccc3nc2c1,-5%,13µM*,?,-2%
Cc1ccccc1C(=O)OCc1cc(=O)n2nc(-c3cccs3)sc2n1,.,-4%,-4%,.
CC[C@H]1OC(=O)[C@H](C)C(=O)[C@H](C)[C@@H](OC2O[C@H](C)C[C@H](N(C)C)[C@@H]2O)[C@@](C)(OC)C[C@@H](C)C(=O)[C@@H](C)C2N(CCCCn3cnc(-c4cccnc4)c3)C(=O)O[C@@]21C (some centres undefined),.,.,-4%,.
CCCC1(c2ccccc2)NC(=O)N(C/C=C/Cl)C1=O (centres undefined),0%,0%,?,27µM*
O=C1NC(=S)S/C1=C\c1cc2ccccc2nc1N1CCCCC1,2%,-7%,-6%,11µM*
Cc1c(Cl)ccc2sc(N3CCN(C(=O)CS(=O)(=O)c4ccccc4)CC3)nc12,.,0%,9%,.
CCCCCCCCCCCCOCCOCCOCCOCCOCCOCCOCCOCCOCCO,.,.,-9%,.
Cc1ccc(OCCSc2nc3ccccc3n2CCC(=O)O)cc1C,.,.,-10%,.
Cn1ccsc1=NC(=O)c1ccc(OC(F)(F)F)cc1,1%,53%,11%,1%
CCOc1cc(C2c3c(-c4ccccc4O)n[nH]c3C(=O)N2CCc2ccccc2)ccc1O (centres undefined),.,.,10%,.
CCOc1ccc(CNC(=O)c2ccc3c(Cl)c4c(nc3c2)CCCC4)cc1,.,25%,-7%,.
O=C(Nc1ccc(F)cc1)c1nc2c(nnn2Cc2cccc3ccccc23)c(=O)[nH]1,-1%,-39%,26%,24µM*
O=C(Cn1cnc2sc(-c3ccccc3)cc2c1=O)NCc1ccco1,6%,-7%,?,2.7µM*
Cc1nn(C)c(C(=O)N/N=C/c2ccc(Br)cc2)c1Cl,0%,-14%,-1%,5%
CC1(C(=O)Nc2ccc3[nH]ncc3c2)CCN1C(=O)C1(c2ccccc2)CC1 (centres undefined),.,-20%,.,-11%
CN(Cc1ccc(F)cc1)C(=O)CNC(=O)c1cccs1,0%,21%,-3%,5%
O=C(CNC1C(=O)Nc2ccccc21)Sc1ccccc1 (centres undefined),26%,0%,-7%,-21%
CN(Cc1c(F)cccc1Cl)C(=O)CNC(=O)c1cccs1,1%,11µM*,-10%,-8%
CCN1c2ccccc2N(C)C1(C)c1ccccc1 (centres undefined),-5%,-91%,?,1.7µM*
C=C(C)CNC(=O)CCc1nnc(C2(c3ccc(Cl)cc3)CCC2)o1,-3%,30%,16%,-2%
Cc1ccc(C)c(N=Cc2cc3c(cc2[N+](=O)[O-])OCO3)c1,1%,-2%,79µM*,-22%
O=C(CSc1nc2nn(-c3ccccc3)c(=O)c-2c2n1CCCCC2)Nc1ccccc1[N+](=O)[O-],3%,-25%,12%,1%
SMILES,Tb PFK block,BRCA1 expr act,VDR inh,PLK1 PBD inh
CN(C)c1ccc(CNc2nc3ccccc3s2)cc1,-5%,.,.,.
CC1=C(C(=O)N(C)C)CC(CC(=O)NC2CCCC2)C(=O)N1Cc1ccccc1 (centres undefined),.,5%,.,-9%
Cc1ccc(-c2nnc3ccc(SC(C)C(=O)O)nn23)cc1 (centres undefined),-6%,-10%,-14%,?
Cc1ccc(-c2nnc(NC(=O)c3ccco3)s2)cc1,-2%,2.2µM*,9%,-29%
N/C(=N\OC(=O)c1ccc([N+](=O)[O-])cc1)c1cccnc1,0%,?,-24%,-7%
COc1cccc(CN2CCN(Cc3cccc4nonc34)CC2CCO)c1 (centres undefined),0%,-7%,-28%,17µM*
SCc1nc2ccccc2[nH]1,.,-6%,.,.
Nc1ccccc1N=Nc1ccccc1N,2%,53%,-19%,-8%
COCC(O)CNc1ccccc1 (centres undefined),-3%,-11%,?,24µM*
CCOC(=O)N1CCc2c(sc(NCc3sccc3C)c2C(=O)Nc2ccccc2OCC)C1,.,.,-17%,.
COc1ccc(-c2nc(-c3ccccc3OC)no2)cc1OC,1%,10µM*,12%,-1%
CC(=O)c1ccc(N2CCN(S(=O)(=O)c3ccc4c(c3)NC(=O)CC(=O)N4)CC2)cc1,-7%,51%,?,27µM*
Cc1cc(C)nc(/N=C2\NC(=O)CC(C(=O)O)N2c2ccc(C)c(C)c2)n1 (centres undefined),5%,0%,50µM*,24µM*
CC(=O)N1CCC2(CC1)CN(c1cccc(-c3ccccc3)c1)C2,.,.,18%,.
S=C(c1ccccc1)N1CCN(c2ccccc2)CC1,.,-2%,-12%,27µM*
COc1ccc(NC(=O)C2Cc3c(-c4ccccc4)ccnc3O2)cc1OC (centres undefined),.,-41%,.,-9%
COc1cc(-c2oc3cc(O)cc(O)c3c(=O)c2O[C@@H]2O[C@H](CO)[C@@H](O)[C@H](O)[C@H]2O)cc(OC)c1O,.,.,14%,.
CCCn1c(SCC(=O)NCc2ccc(C)cc2)n[nH]c1=O,-1%,11%,20%,0%
CC(C)c1cc(C(C)C)c(S(=O)(=O)NC(c2ccccn2)C23CC2C3)c(C(C)C)c1 (centres undefined),.,-15%,.,-12%
Cc1ccc(C(=O)Nc2cccnc2)cc1S(=O)(=O)N1CCCCC1,6%,7%,?,17µM*
COc1ccc(-c2cnc3c(NC=O)cc(-c4ccccc4OC)cn23)cc1OC,.,-69%,.,-2%
CCC1C(C#N)=C(SCC(N)=O)NC2=C1C(=O)CC(C)(C)C2 (centres undefined),-1%,6%,-10%,27µM*
Cc1ccc(C(=O)NCc2ccc3c(c2)CCN3C(=O)c2ccc(C)cc2)cc1,.,.,10%,.
COc1ccc(N2CCN(C(=O)CCS(=O)(=O)c3ccc4c(c3)NC(=O)CO4)CC2)cc1,4%,1%,-26%,24µM*
CCOC(=O)c1c(NC(=O)CCCOc2ccccc2C)sc2c1CCC(C)C2 (centres undefined),.,.,-1%,.
SMILES,Tb PFK block,BRCA1 expr act,VDR inh,PLK1 PBD inh
Cc1nn(-c2ccccc2)c(OC(=O)C(C)(C)C)c1Sc1ccccc1,.,.,79µM*,.
O=C(CSc1ncnc2scc(-c3ccccc3)c12)Nc1ccc(C(=O)O)cc1,-5%,-7%,-10%,-3%
Nn1c(CSc2ccccn2)nc2ccccc2c1=O,4%,10µM*,-6%,-18%
CC1CCN(S(=O)(=O)c2ccc3c(c2)N(C)C(=O)CC(=O)N3C)CC1,-4%,-10%,4%,13µM*
CC1(C)NC(=O)N(CC(O)COc2ccccc2-c2ccccc2)C1=O (centres undefined),1%,-1%,-16%,-3%
CCc1ccccc1NC1=NCC(=O)N1C1CCCC1,0%,-11%,-27%,30µM*
CC(C)NC(=O)c1cccc2c(-c3ccc(F)c(F)c3)coc12,.,1µM*,.,-5%
COc1ccc(NC(=O)COC(=O)C2CCC2)cc1Cl,-1%,3%,-5%,5%
COc1ccc(S(=O)(=O)Nc2ccc3c(c2)CCC3)cc1,5%,-12%,45µM*,3.8µM*
COc1ccc(Cl)cc1C(=O)C1CCCN(Cc2cnc(N3CCOCC3)s2)C1 (centres undefined),-2%,-52%,?,13µM*
COc1ccc(S(=O)(=O)N/N=C\c2ccccc2F)cc1,0%,0%,7%,-19%
CC[C@]12c3[nH]c4cc(CCC(=O)N(C)C)ccc4c3CCN1C(=O)[C@@H](CC(=O)NCCCOC)C[C@@H]2C(=O)N1CCN(C(=O)C2CC2)CC1,-1%,12%,?,21µM*
